# Measured values as given in PubChem BioAssay (NCATS).
# Records with an inconclusive call do not appear. Unmarked numbers belong to inactive results. Calls of active or inactive are those of the source. The call rests on the fitted dose curve; in most records, active means well fitted curve in the direction sought with a large enough effect; inconclusive means small, poorly fitted or top-dose-only effect, or another doubt; inactive means no such curve, though single readings can be large; an effect the other way counts as inactive or inconclusive.
# Experiment: qHTS for Inhibitors of Plasmodium falciparum (HB3) proliferation (AID 504318); further: nearly all actives have a fitted effect of over 60% in size;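 on activity change, negative = inhibition: 0% = DMSO vehicle and -100% = artemisinin control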
# Conditions: P. falciparum HB3 in erythrocytes, SYBR Green DNA, 72 h; series mostly up to 7.21 µM; activity change, negative = inhibition: at the top concentration
# In short: (§1)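 Erythrocytes infected with P. falciparum line (0.3% parasitemia, 2.5% hematocrit final) incubated with compounds 72 h at 37 °C, 5% CO2; SYBR Green lysis buffer added, fluorescence read next day. Normalized to 0.29 uM artemisinin and DMSO.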
# Potency means the concentration at half of the fitted maximal effect.
SMILES,Potency,"activity change, negative = inhibition [%]"
c1ccc(-c2nc(-c3cccc4ccccc34)c(Nc3ccc4ccccc4c3)o2)cc1,1.51 µM (active),–
COC(=O)C(C(=O)OC)[C@@H]1c2ccccc2[C@H]2C(=C[C@@H](C)[C@H]3C(=O)N(c4ccccc4)C(=O)[C@H]32)N1C(=O)OC,–,-3.74
COC(=O)C1=C(C(=O)OC)[C@@H]2N(Cc3ccccc3)c3ccccc3[C@@]23C[C@@H](C(=O)OC)N(S(=O)(=O)c2ccc(C(F)(F)F)cc2)C3=N1,0.478 µM (active),–

# Experiment: qHTS for Inhibitors of Plasmodium falciparum (CP250) proliferation (AID 504320);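 on activity change, negative = inhibition: plate controls were DMSO vehicle for no effect and 0.29 µM artemisinin control for full effect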
# Conditions: P. falciparum CP250 in erythrocytes, SYBR Green DNA, 72 h; series mostly up to 6.7 µM; activity change, negative = inhibition: at the top concentration
# In short: as §1
SMILES,"activity change, negative = inhibition [%]",Potency
CCCCC1=CC2=CC(=O)C(C)(OC(=O)CC)C(=O)C2=CN1Cc1ccc2c(c1)OCO2 (centres undefined),4.19,–
COC(=O)N1C2=C(c3ccccc3[C@@H]1CC(=O)Nc1ccc(Br)cc1)[C@@H]1C(=O)N(c3ccccc3)C(=O)[C@@H]1[C@H](C)C2,-0.151,–
CCCCCCCC1=Cc2ccccc2C(C(C(C)=O)C(=O)OC)N1C(=O)OC (centres undefined),–,inactive
C=CCN1c2ccccc2[C@]23C[C@@H](C(=O)OC)N(C(=O)c4ccc(Br)cc4)C2=NC(C(=O)OC)=C(C(=O)OC)[C@H]13,0.051,–
COC(=O)C1=C(C(=O)OC)[C@@H]2Nc3ccccc3[C@@]23C[C@@H](C(=O)OC)N(S(=O)(=O)c2ccc(OC)cc2)C3=N1,-0.698,–
COC(=O)CCC(=O)OC1(C)C(=O)C=C2C=C(C3CC3)N(C(CO)CO)C=C2C1=O (centres undefined),0.485,–
COCC(=O)N1CCc2nc(COc3ccccc3)c3c(c2C1)CO[C@@H](C)C3,2.16,–
C=CCOC(=O)C(C(C)=O)[C@@H](NC(=O)OC)c1cccc(C(F)(F)F)c1 (some centres undefined),-1.68,–
C#CCCOC(=O)N1C2=NC(C(=O)OC)=C(C(=O)OC)[C@@H]3N(Cc4ccccc4)c4ccccc4[C@]23C[C@H]1C(=O)OC,2.78,–
COC(=O)C1=C(C(=O)OC)[C@@H]2N(C)c3ccc(OC)cc3[C@@]23C[C@@H](C(=O)OC)N(C(=O)CC(C)C)C3=N1,-1.23,–
CCCCCCC(=O)Cc1cc(OC)c(OC)cc1C=C(C(=O)OCC)C(=O)OCC,0.969,–
COc1cccc(CC(=O)N2CCc3nc(-c4ccc(OC)cc4C)c4c(c3C2)CO[C@@H](c2ccccc2)C4)c1,2.43,–
COC(=O)C1=C(C(=O)OC)[C@@H]2N(Cc3ccccc3)c3ccccc3[C@@]23C[C@@H](C(=O)OC)N(C(=O)CC(C)C)C3=N1,-6.74,–
COC(=O)C1=C(C)N(Cc2ccccc2)C(=NCCc2cccnc2)NC1c1ccc(Br)cc1 (centres undefined),–,1.9 µM (active)
COC(=O)C1=C(C(=O)OC)[C@@H]2N(C)c3ccc(OC)cc3[C@@]23C[C@@H](C(=O)OC)N(S(=O)(=O)c2ccc(C)cc2)C3=N1,1.64,–
COC(=O)N1C2CC(=O)O[C@@H]3c4cc5c(cc4[C@]1(C)[C@@]3(Br)c1ccccc12)OCO5,–,1.2 µM (active)
CCN1C(=O)N(S(=O)(=O)c2ccc(C)cc2)[C@@H](c2ccccc2)C(C(=O)OC)=C1C,-1.66,–
COC(=O)C1=C(C(=O)OC)[C@@H]2N(Cc3ccccc3)c3ccccc3[C@@]23C[C@@H](C(=O)OC)N(S(=O)(=O)c2ccc(Br)cc2)C3=N1,–,1.69 µM (active)

SMILES,"activity change, negative = inhibition [%]",Potency
CC#CCN1c2ccccc2[C@]23C[C@@H](C(=O)OC)N(S(=O)(=O)c4ccc([N+](=O)[O-])cc4)C2=NC(C(=O)OC)=C(C(=O)OC)[C@H]13,-25.7,–
CC#CCN1c2ccccc2[C@]23C[C@@H](C(=O)OC)N(S(=O)(=O)c4ccc(C#N)cc4)C2=NC(C(=O)OC)=C(C(=O)OC)[C@H]13,2.89,–
C[C@H]1CC[C@H]2C(=O)N(Cc3ccccc3)C[C@H](O)CN2[C@H]1c1cccc(Br)c1,2.66,–
COC(=O)N1C(/C=C/c2ccc3c(c2)OCO3)=Cc2ccccc2C1CC(C)=O (centres undefined),-21.8,–
COC(=O)CCCC1=CC2=C(c3ccccc3)C(=O)C(C)(OC(=O)C3CCCC3)C(=O)C2=CN1CC(C)C (centres undefined),6.12,–
COC(=O)CCC(=O)OC1(C)C(=O)C2=CN(C3CCCC3)C(c3ccc(OC)cc3)=CC2=C(Br)C1=O (centres undefined),-2.18,–
COC(=O)C1=C(C(=O)OC)[C@@H]2N(C)c3ccc(OC)cc3[C@@]23C[C@@H](C(=O)OC)N(S(=O)(=O)c2ccc(C(F)(F)F)cc2)C3=N1,-18.5,–
CCOC(=O)CN1C(=O)N[C@@H](c2cccc(C(F)(F)F)c2)C(C(=O)OC)=C1C,0.47,–
CCCCS(=O)(=O)N1CCc2nc(-c3ccc(OC)cc3C)c3c(c2C1)CO[C@@H](c1ccccc1)C3,-20.9,–
CCOC(=O)CN1C(=O)N(CC)C(C)=C(C(=O)OC)[C@@H]1c1ccccc1,-3.46,–
COC(=O)C(C(=O)OC)[C@@H]1c2ccccc2[C@H]2C(=C[C@@H](C)[C@H]3C(=O)N(c4ccccc4)C(=O)[C@H]32)N1C(=O)OC,-1.88,–
CCCCc1nc2c(c3c1C[C@H](C)OC3)CN(S(=O)(=O)c1ccc3c(c1)OCCN3C)CC2,4.76,–
COC(=O)CCC(=O)OC1(C)C(=O)C2=CN(CCCCO)C(c3ccc(OC)cc3)=CC2=C(Br)C1=O (centres undefined),-1.12,–
COC(=O)CCC(=O)OC1(C)C(=O)C=C2C=C(C3CC3)N(c3cccc(C#N)c3)C=C2C1=O (centres undefined),-7.8,–
CC1(OC(=O)C2CCCC2)C(=O)C=C2C=C(c3ccsc3)N(CCc3c[nH]c4ccccc34)C=C2C1=O (centres undefined),0.784,–
COC(=O)C1=C(C(=O)OC)[C@@H]2N(Cc3ccccc3)c3ccccc3[C@@]23C[C@@H](C(=O)OC)N(S(=O)(=O)c2ccc(C(F)(F)F)cc2)C3=N1,–,0.536 µM (active)
COC(=O)C1=C(C(=O)OC)[C@@H]2N(Cc3ccccc3)c3ccccc3[C@@]23C[C@@H](C(=O)OC)N(S(=O)(=O)c2cccs2)C3=N1,-19,–
COc1ccc(-c2nc3c(c4c2C[C@H](c2ccccc2)OC4)CN(C(=O)Cc2cccs2)CC3)c(C)c1,-1.2,–
